# A selection: hits, their analogues and other compounds. The true share with any hit is near 3.9%.
# BoNT F protease – BoNT/F light chain protease inhibitors, primary screen, biochemical, flow cytometry, MLPCN library; Botulinum neurotoxin type F light chain protease (Clostridium botulinum); Multiplex microsphere protease cleavage assay; inhibition, % at 10 µM; 360,000 tested, 0.22% active; in the data active means inhibition above about 35%, passing the limit was not always enough; inconclusive means no clear call, values can overlap the other calls
# Bead autofluor – compound fluorescence in toxin protease inhibitor counterscreen | compound autofluorescence counterscreen, microsphere flow cytometry; hits give high values | fluorescence intensity (concentration not given with the values) | 360,000 tested, 3.1% active | AID 624483; in the data active means fluorescence intensity above about 16000; inconclusive means no clear call, values can overlap the other calls
# CCHFV vOTU inh – CCHFV vOTU protease inhibitors, primary screen, biochemical, Pep-AMC substrate, fluorescence. Crimean-Congo hemorrhagic fever virus L polyprotein viral ovarian tumor (vOTU) protease …. inhibition, % at 11.5 µM. 370,000 tested, 0.55% active; in the data active means inhibition above about 30%
# Anthrax LF prot – Bacillus anthracis LF protease inhibitors, primary screen, biochemical, multiplex microsphere, MLPCN library; multiplex microsphere protease cleavage assay; 360,000 tested, 0.12% active; inhibition, % at 10 µM
# SARS 3CLpro inh – SARS-CoV 3CLpro protease inhibitors, primary screen, biochemical, quenched FRET. 290,000 tested, 0.14% active. inhibition, % at 6 µM. AID 1706, 2009. Replicase polyprotein 1ab (Severe acute respiratory syndrome coronavirus), P0C6X7. recombinant SARS-CoV 3CLpro, quenched FRET peptide cleavage; in the data active means inhibition above about 12%
# BoNT A protease – BoNT/A light chain protease inhibitors, primary screen, biochemical, flow cytometry, MLPCN library; Botulinum neurotoxin type A light chain protease (Clostridium botulinum A str. ATCC 3502); multiplex microsphere protease substrate cleavage; inhibition, % at 10 µM; 360,000 tested, 0.17% active
# BoNT-A LC CP1 – BoNT/A light chain protease inhibitors, confirmation, biochemical, flow cytometry, cherry pick 1 | shares compounds with BoNT F protease | multiplex microsphere protease assay | inhibition, % at 10 µM | 720 tested, 3% active | AID 602139, 2011; in the data active means inhibition above about 32%
# BoNT-F LC CP1 – BoNT/F light chain protease inhibitors, confirmation, biochemical, flow cytometry, cherry pick 1. shares compounds with BoNT F protease. multiplex microsphere protease cleavage assay. inhibition, % at 10 µM. 720 tested, under 10 active. AID 602140, 2011; call rule not given here
# LF protease CP1 – Bacillus anthracis LF protease inhibitors, confirmation, biochemical, multiplex microsphere, cherry pick 1; AID 602142, 2011; 720 tested, under 10 active; shares compounds with BoNT F protease; inhibition, % at 10 µM; multiplex microsphere protease cleavage assay; call rule not given here
# Numbers stand for hits; n = inactive; u = inconclusive; x = not tested or not shown. Unless noted, no stated cut-off is given here; in the data, active means inhibition above about 30%; inconclusive means no clear call, values can overlap the other calls; inactive means below that.
SMILES,BoNT F protease,Bead autofluor,CCHFV vOTU inh,Anthrax LF prot,SARS 3CLpro inh,BoNT A protease,BoNT-A LC CP1,BoNT-F LC CP1,LF protease CP1
O=C(c1ccco1)N1CCN(c2ncnc3c(-c4ccc(Cl)cc4)nsc23)CC1,n,n,x,n,n,n,x,x,x
Cc1ccccc1OCC(=O)Nc1nnc(C2CCCCC2)s1,47.0,n,n,n,n,n,n,n,n
COc1ccc2cc([C@H](C)C(=O)OCc3cn(CC(=O)c4ccc(O)cc4)nn3)ccc2c1,n,n,n,n,x,n,x,x,x
O=S(=O)(NCC(c1ccco1)N1CCc2ccccc2C1)c1ccc(F)cc1 (stereo not drawn),n,u,n,n,x,n,x,x,x
O=C(Nc1ccc(CN2CCS(=O)(=O)CC2)cc1)c1ccc(C(F)(F)F)cc1,n,n,n,30.1,n,n,n,n,n
N=c1n(CCO)c2ccccc2n1Cc1ccccc1Cl,n,n,n,n,n,n,n,n,n
COc1cc(C(=O)c2ccccc2)c([N+](=O)[O-])cc1OC,n,n,n,n,n,n,x,x,x
COc1ccc(-n2c(C)nc(N)c2C(=O)c2ccccc2)cc1,u,n,n,56.3,n,n,n,n,n
Cc1ccccc1NC(=O)COC(=O)CCSc1ccccc1,n,n,n,n,n,n,x,x,x
Cc1cc(C(=O)CSc2nncs2)c(C)n1Cc1ccco1,n,n,n,n,n,n,x,x,x
COc1ccc(-c2c(C)nn3c(N)c(-c4ccccc4)cnc23)cc1OC,40.1,n,n,n,n,n,n,n,n
CCn1c(SCC(=O)Nc2ccc(C)cc2)nc(O)cc1=O,42.3,n,n,n,n,n,n,n,n
Cc1[nH]c2ccccc2c1/C=N/NC(=O)c1cccc(Br)c1,n,n,x,n,n,n,x,x,x
COCC1COS(=O)(=O)NC1(C)C (stereo not drawn),n,n,n,n,n,n,x,x,x
O=C(Nc1ccc2nc3ccccc3nc2c1)c1ccccc1,n,n,n,n,n,63.2,38.6,n,n
O=C(Nc1ccc(F)cc1)Nc1cccc(Br)c1,u,n,n,32.2,x,n,n,n,n
CCOc1ccccc1NC(=O)CSc1nnc(-c2ccccn2)n1Cc1ccco1,n,n,n,n,n,n,x,x,x
CC(=O)c1ccc(N2CCN(C(=O)COc3ccc4c(c3)CCC4)CC2)cc1,n,n,n,n,n,n,x,x,x
CCN(CC)S(=O)(=O)c1ccc2oc(C(=O)NCCN3CCOCC3)c(C)c2c1,n,n,n,n,n,n,x,x,x
CCCC(C(=O)NCc1ccccc1)N(C(=O)Cn1nnc(-c2cccs2)n1)c1ccc2c(c1)OCCO2 (stereo not drawn),n,n,n,n,n,n,x,x,x
Nc1nnc(-c2ccco2)s1,n,n,n,n,n,n,x,x,x
CSc1cnc2c(N)nc(N(C)C)nc2n1,48.9,n,n,n,n,n,n,n,n
CC(C)CCNC(=O)C(=O)NC1CCCC1,n,n,n,n,n,n,x,x,x
CCOc1cc(/C=C2/NC(=O)N(Cc3ccccc3F)C2=O)ccc1O,n,n,n,n,n,n,x,x,x
CCOC(=O)c1ccc(N=Nc2c(C)c(C#N)c(O)[nH]c2=O)cc1,n,n,n,n,n,n,x,x,x
SMILES,BoNT F protease,Bead autofluor,CCHFV vOTU inh,Anthrax LF prot,SARS 3CLpro inh,BoNT A protease,BoNT-A LC CP1,BoNT-F LC CP1,LF protease CP1
O=C(O)c1ccc(NC(=O)c2cccc(S(=O)(=O)Nc3ccc(C(=O)O)cc3)c2)cc1,39.0,n,n,n,n,n,n,n,n
N#CCC(=O)N/N=C/c1cn(Cc2ccccc2C#N)c2ccccc12,x,x,n,x,n,x,x,x,x
FC(F)(F)c1cccc(NC2=NCCCS2)c1,n,n,n,n,n,n,x,x,x
COc1ccccc1OCCNC(=O)Nc1cc(F)c(F)cc1Cl,u,n,n,31.0,n,n,n,n,n
COC(=O)[C@]12C=CCN1[C@H](c1ccccc1)c1c(c3ccccc3n1S(=O)(=O)c1ccc(C)cc1)C2,x,x,n,x,x,x,x,x,x
O=C(Nc1ccc(CN2CCOCC2)cc1)c1ccc(F)cc1,34.9,n,n,n,n,n,n,n,n
CCc1nnc(NC(=O)Cn2nc(-c3ccc(OC)c(OC)c3)ccc2=O)s1,n,n,n,n,n,n,x,x,x
CC(=O)c1ccc(OC(=O)CCc2nc3ccccc3s2)cc1,n,n,n,n,n,n,x,x,x
Cc1ccccc1NC(=O)CN1C(=O)CSc2ccccc21,n,n,n,n,n,n,x,x,x
Nc1ccccc1C#Cc1ccccc1,n,n,n,n,n,n,x,x,x
CC(C(=O)NCC1(c2ccccc2)CCOCC1)N1CCOCC1 (stereo not drawn),n,n,n,n,n,n,x,x,x
O=c1cc(-c2ccccc2)[nH]n1-c1ccccc1,n,n,n,n,x,n,x,x,x
c1coc(CN2CNc3nc4ccccc4n3C2)c1,n,n,n,n,n,n,x,x,x
Cc1ccc(C(=O)Nc2ccccc2C(=O)O)cc1S(=O)(=O)Nc1ccc(Br)cc1,x,x,n,x,x,x,n,n,n
NS(=O)(=O)c1ccc(CCNC2CC(=O)N(CCc3ccccc3)C2=O)cc1 (stereo not drawn),157.6,n,n,52.0,n,n,n,n,n
C[C@H](CO)N1C[C@H](C)[C@H](CN(C)C(=O)Nc2ccc(F)cc2)OCc2cnnn2CCCC1=O,n,n,n,n,x,n,x,x,x
COc1ccc(Cn2cc(CN3CC=CS3(=O)=O)nn2)cc1,x,x,n,x,x,x,x,x,x
Cn1c2ccccc2c(=O)c2c(=O)n(-c3ccccc3)c(-c3ccc(C(C)(C)C)cc3)nc21,u,n,n,36.2,n,n,n,n,n
CN(C)CCN(CC1CCCN(Cc2ccccc2F)C1)C(=O)c1ccc(Cl)cc1 (stereo not drawn),44.5,n,n,n,n,n,n,n,n
COc1cccc(C(=O)NCc2ccc3[nH]c(C)cc3c2)c1,n,n,n,n,n,52.1,n,n,n
O=C1CC(N2CCOCC2)=NC(=O)N1c1ccc(Br)cc1,x,x,n,x,x,x,x,x,x
N#Cc1ccc(C(=O)NC23CC4CC(CC(C4)C2)C3)cc1,n,n,n,n,n,n,x,x,x
COc1cc(OC)c(CN2CCc3c([nH]c4ccccc34)C2)cc1Br,u,26222,n,n,n,51.3,n,n,n

# High-throughput results from PubChem BioAssay.
